Several values for one entry are separate records, joined by “and”; a condition that tells them apart may be missing. Equal entries are not always repeated. Among all 16,000 compounds or so, about 4,000 (25%) were called active. Not shown: some 26% with an inconclusive outcome. The call rests on the fitted dose curve; in most records, active means well fitted curve in the direction sought with a large enough effect; inconclusive means small, poorly fitted or top-dose-only effect, or effect the other way; inactive means no such curve, though single readings can be large or run the other way. A selection follows. A structure can be active in one record and inactive in another.
molecular target: Cytochrome P450 2C9 (Homo sapiens) (UniProt P11712); assay: Cytochrome panel assay with activity outcomes; conditions: recombinant CYP, pro-luciferin dealkylation, luminescence, p450-cyp2c9; series mostly up to 57.1 µM
Sequence (P11712 whole entry, looked up): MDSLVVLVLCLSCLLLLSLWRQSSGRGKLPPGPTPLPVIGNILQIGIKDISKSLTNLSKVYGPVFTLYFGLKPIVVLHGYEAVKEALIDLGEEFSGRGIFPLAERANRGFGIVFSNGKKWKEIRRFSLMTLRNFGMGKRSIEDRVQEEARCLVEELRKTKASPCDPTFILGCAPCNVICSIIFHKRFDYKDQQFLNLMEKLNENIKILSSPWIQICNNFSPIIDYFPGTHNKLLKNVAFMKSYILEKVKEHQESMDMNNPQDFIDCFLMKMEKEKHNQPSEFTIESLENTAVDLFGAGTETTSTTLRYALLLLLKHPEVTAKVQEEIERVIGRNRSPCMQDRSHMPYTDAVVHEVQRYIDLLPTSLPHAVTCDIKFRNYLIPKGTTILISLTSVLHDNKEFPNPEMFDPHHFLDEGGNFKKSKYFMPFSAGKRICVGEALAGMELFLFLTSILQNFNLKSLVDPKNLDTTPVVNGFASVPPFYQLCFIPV
On the % scale 0 is the no-effect control and ±100 the full control effect.

| Structure (SMILES) | AC50 | activity, negative = inhibition |
| --- | --- | --- |
| Cn1cccc1C(=O)N1CCC2(CCN(C(=O)Nc3ccccc3)CC2)CC1 | inactive | – |
| CC[C@]1(C)CC(=O)NC1=O | inactive | – |
| Cc1sc(N/N=C/c2cccnc2)nc1-c1ccccc1 | 0.355 µM (active) | – |
| Cc1ccccc1NC1=C(C(=O)c2ccccc2)N(C)S(=O)(=O)c2ccccc21 | 3.55 µM (active) | – |
| CCOc1ccc(Cc2nccc3cc(OCC)c(OCC)cc23)cc1OCC | 3.98 µM (active) | – |
| CC(C)(C)c1nc(SCC(=O)Nc2ccc(N3CCOCC3)cc2)c2ccccc2n1 | 7.94 µM (active) | – |
| Cc1[nH]nc(-c2ccc(OCc3cnn(-c4ccccc4)c3)cc2O)c1Oc1ccccc1F | 2 µM (active) | – |
| CCOC(=O)c1[nH]c2cc(OC)c(OC)cc2c1NC(=O)c1ccc2c(c1)OCO2 | inactive | – |
| O=c1cnc2cnc(Oc3cccc(Cl)c3)nc2n1C1CC1 | 6.31 µM (active) | – |
| O=C(O)/C(=C\c1ccc(O)cc1)c1cccc2ccccc12 | – | -3.39% [at 11.4 µM] (inactive) |
| CCOc1cc(CC(=O)N[C@@H](CC(C)C)c2ccccc2N2CCCCC2)ccc1C(=O)O | – | -5.99% [at 25.6 µM] (inactive) |
| O=C(OCCN1CCCCC1)c1c[nH]c2ccccc12 | inactive and 2 µM (active) | – |
| CCn1cc(C(=O)O)c(=O)c2cc3c(cc21)OCO3 | inactive | – |
| C=CC[C@@H]1C=C[C@H](O/N=C(\C)CCN2CCCCc3nc(C)c(C)cc32)[C@H](CO)O1 | – | 0.735% [at 11.4 µM] (inactive) |
| COc1ncc2nc(-c3cccs3)c(=O)n(Cc3ccc(F)cc3)c2n1 | inactive | – |
| CCOc1ccc2[nH]c(=O)c(CN(CCc3ccccc3)C(=O)N3CCCC3)cc2c1 | 7.94 µM (active) | – |
| CCN(CC)S(=O)(=O)c1ccc(NC(=O)COC(=O)c2ccc(Br)o2)cc1 | 8.91 µM (active) | – |
| CN1CCN(c2ccnc(-c3ccc(N(C)C)cc3)n2)CC1 | – | 4.88% [at 2.29 µM] (inactive) |
| Cc1c(Nc2ncccc2C(=O)O)cccc1C(F)(F)F | inactive | – |
| Cc1nc2cnc(Nc3ccccc3)nc2n(Cc2cccs2)c1=O | inactive | – |

| Structure (SMILES) | AC50 | activity, negative = inhibition |
| --- | --- | --- |
| C[N+](C)(C)CCO | inactive | – |
| COc1ccc(CCN2CC34C=CC(O3)C(C(=O)NCc3ccccc3)C4C2=O)cc1OC (centres undefined) | inactive | – |
| CC(C)CCNC(=O)C12CN(Cc3ccccc3)CC1C(c1cccc([N+](=O)[O-])c1)=NO2 (centres undefined) | 5.62 µM (active) | – |
| CCOC(=O)N1N=C(c2ccccc2)CC1(O)C(F)(F)F (centres undefined) | 10 µM (active) | – |
| O=C(O)c1cc(-c2ccc3cc4c(cc3c2)OCO4)nc2ccccc12 | – | -17.1% [at 11.4 µM] (inactive) |
| Cc1nn2c(C)nc3sc4c(c3c2nc1=O)CC(C)(C)OC4 | inactive | – |
| O=c1c2ccccc2nc2n1CCc1c-2[nH]c2ccccc12 | inactive | – |
| C=CCN(CC=C)C(=S)Nc1ccccc1 | inactive | – |
| C=CCOc1ccc(CNC(C)(C)CO)cc1OC | inactive | – |
| C[C@](N)(C(=O)O)c1ccc(-c2nn[nH]n2)cc1 | inactive | – |
| N#Cc1c(-c2ccc3c(c2)OCO3)ccn2nc(-c3cccc(C(F)(F)F)c3)nc12 | inactive | – |
| CCOc1ccc(OCC)c(-c2c(=O)n(OCc3ccc(C(C)(C)C)cc3)c3ccccc3[n+]2[O-])c1 | 6.31 µM (active) | – |
| Cc1cc(NC(=O)NC(=O)c2ccc(F)cc2F)n[nH]1 | inactive | – |
| CCN1CCC[C@@H]1CNC(=O)c1cc(S(N)(=O)=O)ccc1OC | inactive | – |
| COc1ccc(-c2cc(C(F)(F)F)nc(N3CCN(C)CC3)n2)cc1OC | inactive | – |
| Nc1ccccc1C(=O)/C=C\c1ccc2c(c1)OCO2 | – | -29.2% [at 11.4 µM] (inactive) |
| CC[C@@]12CCCN3CCc4c(n(c5ccccc45)C(=O)C1)[C@H]32 | inactive | – |
| O=C(NCCO[N+](=O)[O-])c1cccnc1 | 2 µM (active) | – |
| CC1(C)N=C(N)N=C(N)N1c1cccc(OCc2cccc([N+](=O)[O-])c2)c1 | – | -1.87% [at 11.4 µM] (inactive) |
| O=C1/C(=C\c2ccccn2)SC(=S)N1Nc1ncc(C(F)(F)F)cc1Cl | 5.01 µM (active) | – |

| Structure (SMILES) | AC50 | activity, negative = inhibition |
| --- | --- | --- |
| O=C(O)CCCSc1ccccc1 | – | 14.8% [at 11.4 µM] (inactive) |
| COc1cccc(/C=N/NC(=O)c2c(-c3ccccc3)noc2C)c1 | 3.55 µM (active) | – |
| CCCOc1ccc(C(=O)NNC(=S)NC(=O)CC)cc1 | inactive | – |
| CCCCOc1ccccc1C1CC(=O)NC2=C1C(=O)CCC2 (centres undefined) | 17.8 µM (active) | – |
| Nc1ncnc2c1cnn2-c1ccccc1 | inactive | – |
| CCOc1ccc(NC(=O)N(C2CCCCC2)C(C)c2ccncc2)cc1 (centres undefined) | 3.55 µM (active) | – |
| Cc1cc(C)c2c(SCc3ccc(Cl)cc3Cl)nc(N)nc2n1 | – | -3.34% [at 11.4 µM] (inactive) |
| Cc1cc(C)c2cc(CN(Cc3nnnn3Cc3ccc(F)cc3)C3CCCC3)c(=O)[nH]c2c1 | 7.08 µM (active) | – |
| Cc1nc(SCC(=O)NCCc2ccc(Cl)cc2)nc(C)c1C | inactive | – |
| COc1ncc2nc(CCc3ccccc3)c(=O)n(C3CC3)c2n1 | 15.8 µM (active) | – |
| O=c1ccc2cc(O)c(O)cc2o1 | inactive | – |
| Cc1nnsc1SC(C)C(=O)O (centres undefined) | inactive | – |
| CCCN1CNC(=S)N(c2cccc(C)c2C)C1 | inactive | – |
| CC(CCc1ccccc1)NS(=O)(=O)c1ccccc1 (centres undefined) | 3.98 µM (active) | – |
| O=C1C(O)=C(O)C(=O)C(O)=C1O | – | 3.72% [at 25.6 µM] (inactive) |
| COC(=O)N1CCC2(CC1)CN(C(=O)Nc1ccccc1)C2 | inactive | – |
| O=[N+]([O-])c1cccc2c(Br)[nH]nc12 | inactive | – |
| CCCCNc1c(C(=O)OCC)c(C)nc2c1cnn2CC | – | -25.5% [at 25.6 µM] (inactive) |
| COc1ccc2cc3cc(C(=O)NCc4ccc5c(c4)OCO5)oc3nc2c1 | 4.47 µM (active) | – |
